SMILES strings stand for the structures. This is part of a sample that, as a whole, favours compounds with a hit. Of some 83,000 tested, about 20% had one in any assay.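 Single-concentration screen, 48 h exposure, 96-well plates. Endpoint: percent growth. Below 10 = active.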 Values without a mark were called inactive. Active and inactive are the calls of the source.

Test systems include RPMI-8226 leukemia; OVCAR-8 ovarian; OVCAR-5 ovarian; OVCAR-4 ovarian; SK-OV-3 ovarian; IGROV1 ovarian; OVCAR-3 ovarian; HS 578T breast; NCI/ADR-RES ovarian; T-47D breast.
What all share (experiment): NCI-60 one-dose screen, 48 h (100 = growth as untreated, 0 = no growth, -100 = all killed)
Common to all, as to settings: 10 µM unless noted

`O=C(CCc1nnc2sc(Cc3ccccc3Cl)nn12)c1nc2ncccc2[nH]1`: the growth is 103% in the test with RPMI-8226 leukemia; 93.4% in the test on OVCAR-8 ovarian; 93.3% in the test with OVCAR-5 ovarian; 92.5% with OVCAR-4 ovarian; 108% in the test on SK-OV-3 ovarian; 79.6% with IGROV1 ovarian. Further, the growth in the test with OVCAR-3 ovarian is 96.9%; in the test on HS 578T breast it was 88.7%; in the test with NCI/ADR-RES ovarian, 95.4%; in the test on T-47D breast it was 90.6%.
Take `C#CCn1cc(C=C2C(=O)NC(=O)NC2=O)c2cc(Cl)ccc21`: the growth was 70.3% in the test with RPMI-8226 leukemia; 87.5% with OVCAR-8 ovarian; 74.3% in the test with OVCAR-5 ovarian; 75.9% in the test with OVCAR-4 ovarian; 112% with SK-OV-3 ovarian; 82.8% in the test with IGROV1 ovarian. The growth was 88.5% with OVCAR-3 ovarian, 84% with HS 578T breast, 99.8% in the test with NCI/ADR-RES ovarian and 60.8% with T-47D breast.
Regarding `COc1ccc(S(=O)(=O)N(Cc2ccc3c(n2)C=CC(C)(C)O3)C2CCC2)cc1OC`, the growth was -47.2% (active) in the test with RPMI-8226 leukemia; 2.69% (active) in the test on OVCAR-8 ovarian; 27.2% in the test on OVCAR-5 ovarian; -13.8% (active) in the test with OVCAR-4 ovarian; -3.43% (active) in the test on SK-OV-3 ovarian; -23.9% (active) in the test on IGROV1 ovarian. The growth was -26.6% (active) with OVCAR-3 ovarian, 12.8% with HS 578T breast, 6.95% (active) in the test on NCI/ADR-RES ovarian and 0.329% (active) with T-47D breast.
For the compound `Clc1ccc(Nc2nnc(-c3ccc4c(c3)OCO4)o2)cc1`, the growth in the test on RPMI-8226 leukemia was 91.1%; in the test on OVCAR-8 ovarian it was 94.2%; in the test with OVCAR-5 ovarian, 104%; in the test on OVCAR-4 ovarian, 102%; with SK-OV-3 ovarian it was 102%; in the test on IGROV1 ovarian, 101%. In addition, the growth in the test with OVCAR-3 ovarian is 114%; in the test with HS 578T breast, 109%; in the test on NCI/ADR-RES ovarian, 98.6%; in the test with T-47D breast it was 82.5%.
On to `O=S1(=O)N(Cc2ccccc2)[C@@H](Cc2ccccc2)[C@H](O)[C@H](O)[C@H](Cc2ccccc2)N1Cc1ccccc1`, for which the growth in the test with RPMI-8226 leukemia is -7.2% (active); in the test with OVCAR-8 ovarian, 7.06% (active); in the test on OVCAR-5 ovarian, 41.1%; in the test with OVCAR-4 ovarian, 15.4%; in the test on SK-OV-3 ovarian, 6.58% (active); with IGROV1 ovarian it was 10.3%. The growth is -22% (active) in the test with OVCAR-3 ovarian, 19.7% in the test with HS 578T breast, -7.86% (active) in the test on NCI/ADR-RES ovarian and 7.87% (active) in the test on T-47D breast.
In the case of `O=c1oc2ccc(I)cc2c(=O)n1-c1ccc(Br)cc1F`, the growth was -26.2% (active) in the test on RPMI-8226 leukemia; 8.2% (active) in the test with OVCAR-8 ovarian; 20.7% in the test with OVCAR-5 ovarian; 17.1% in the test with OVCAR-4 ovarian; -9.81% (active) in the test with SK-OV-3 ovarian; 16.3% in the test with IGROV1 ovarian. In addition, the growth in the test with OVCAR-3 ovarian is 5.84% (active); in the test with HS 578T breast, -4.87% (active); with NCI/ADR-RES ovarian it was 7.59% (active); in the test on T-47D breast, -7.37% (active).
`CCCCC(O)(c1ccc(Cl)cc1)C(CN1CCOCC1)c1ccc(Cl)cc1` (stereo not given): the growth in the test with RPMI-8226 leukemia was 18.5%; with OVCAR-8 ovarian, 22.3%; with OVCAR-5 ovarian, 83.1%; with OVCAR-4 ovarian, 32%; in the test on SK-OV-3 ovarian it was 81.1%; in the test with IGROV1 ovarian, 40%. Further, the growth in the test with OVCAR-3 ovarian is 3.29% (active); in the test on HS 578T breast it was 40%; with NCI/ADR-RES ovarian, 29.9%; in the test with T-47D breast, 32%.
As for `CCOC(=O)c1cnc2c(C)cccc2c1Nc1ccc(C(C)=O)cc1`, the growth in the test with RPMI-8226 leukemia was -34.2% (active); in the test on OVCAR-8 ovarian it was 35%; in the test on OVCAR-5 ovarian, 45%; in the test on OVCAR-4 ovarian, 16.2%; in the test with SK-OV-3 ovarian, 68.2%; with IGROV1 ovarian, 2.45% (active). For the same compound, the growth in the test with OVCAR-3 ovarian is -8.93% (active); with HS 578T breast, 25.6%; in the test with NCI/ADR-RES ovarian, 25.1%; with T-47D breast it was -18.4% (active).
`CN1CCN(Cc2ccc(NC(=O)c3[nH]ncc3Nc3cc(OC4CCCC4)ncn3)cc2)CC1`: the growth was 16.9% in the test on RPMI-8226 leukemia; 42.6% in the test with OVCAR-8 ovarian; 50.5% with OVCAR-5 ovarian; 59.2% in the test on OVCAR-4 ovarian; 4.89% (active) in the test on SK-OV-3 ovarian; 35% with IGROV1 ovarian. Further, the growth in the test with OVCAR-3 ovarian was 11.2%; in the test with HS 578T breast, 32.8%; in the test on NCI/ADR-RES ovarian, 44%; in the test with T-47D breast, 64.1%.
`CC(C)CCNCC(O)Cn1c2ccccc2c2ccccc21` (stereo not given): the growth is -24% (active) in the test with RPMI-8226 leukemia; 6.95% (active) with OVCAR-8 ovarian; 41.3% in the test on OVCAR-5 ovarian; 21.8% with OVCAR-4 ovarian; 28.5% with SK-OV-3 ovarian; 10.3% in the test on IGROV1 ovarian. Also, the growth with OVCAR-3 ovarian was -36.2% (active); in the test with HS 578T breast it was 24.3%; in the test on NCI/ADR-RES ovarian, 20%; in the test with T-47D breast it was 12.2%.
Turning to `O=c1cc(NC2CCN(CCCc3ccccc3)CC2)c2cc(Cl)ccc2o1`, the growth was -8.63% (active) in the test with RPMI-8226 leukemia; -0.533% (active) with OVCAR-8 ovarian; 30.5% with OVCAR-5 ovarian; 12.7% in the test on OVCAR-4 ovarian; 4.31% (active) with SK-OV-3 ovarian; -4.09% (active) with IGROV1 ovarian. Further, the growth in the test on OVCAR-3 ovarian was -16.6% (active); in the test on HS 578T breast it was 2.69% (active); in the test on NCI/ADR-RES ovarian, 6.68% (active); in the test on T-47D breast, 4.55% (active).
Regarding `CCOC(=O)C1(C(=O)OCC)N=C(c2ccccc2)C=C1c1ccccc1`, the growth in the test on RPMI-8226 leukemia is 61.6%; in the test on OVCAR-8 ovarian, 87.2%; with OVCAR-5 ovarian, 97.8%; in the test with OVCAR-4 ovarian, 81.6%; in the test on SK-OV-3 ovarian, 105%; in the test with IGROV1 ovarian, 92.4%. The growth was 86.9% in the test on OVCAR-3 ovarian, 94.9% in the test on HS 578T breast, 76.5% in the test with NCI/ADR-RES ovarian and 62.2% with T-47D breast.
`CCOC(=O)c1cc2c(n1Cc1cc(OC)cc(OC)c1)-c1oncc1CCC2`: the growth with RPMI-8226 leukemia is 20.2%; with OVCAR-8 ovarian, 19.5%; in the test on OVCAR-5 ovarian it was 58.9%; with OVCAR-4 ovarian, 37.7%; in the test on SK-OV-3 ovarian it was -0.349% (active); in the test on IGROV1 ovarian, -38.4% (active). Also, the growth in the test on OVCAR-3 ovarian was -35.7% (active); in the test on HS 578T breast, 21.5%; with NCI/ADR-RES ovarian, 6.97% (active); with T-47D breast, 66.8%.
As for `COc1cccc(/C=C/C(=O)c2c(C)nc3ccccc3c2/C=C/c2ccccc2)c1OC`, the growth is 6.11% (active) in the test on RPMI-8226 leukemia; 21.6% with OVCAR-8 ovarian; 36.4% with OVCAR-5 ovarian; 46.3% in the test on OVCAR-4 ovarian; 89.8% in the test on SK-OV-3 ovarian; 20.9% in the test with IGROV1 ovarian. The growth with OVCAR-3 ovarian was 2.68% (active); in the test with HS 578T breast it was 37.5%; with NCI/ADR-RES ovarian it was 10%; with T-47D breast it was 11.2%.

(Values after PubChem BioAssay (NCI).)
